Growth inhibition data for six compounds are collected here from PubChem BioAssay (NCI).

Each structure is given as a SMILES string. About 79,000 compounds went through this panel and 15% of them were active in at least one assay; those are over-represented in the sample as a whole. Unmarked numbers belong to inactive results. Activity calls are given as the source filed them. Cut-off read from the data, not from the text of the source: active = growth inhibition above about 70%; inactive = the rest.

Assay [1] is described as follows: NCI Yeast Anticancer Drug Screen. Data for the rad50 strain (AID 155).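 Note: 0% = growth of vehicle-only cultures of the same strain.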 Conditions: S. cerevisiae rad50 strain growth inhibition, stronger effect = higher value. In short, it runs like this:
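Yeast carrying a defined DNA repair defect were exposed to test compounds, and growth was compared with vehicle-treated controls to give percent inhibition.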

A short description of assay [2]: NCI Yeast Anticancer Drug Screen. Data for the mec2-1 strain (AID 157). The settings on record: S. cerevisiae mec2-1 strain, stronger effect = higher value. The gist of the method: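 Test agents were screened against the mec2-1 yeast strain, with defined DNA repair or cell cycle alteration. Growth was scored as inhibition against vehicle-only controls.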
A short description of assay [3]: NCI Yeast Anticancer Drug Screen. Data for the sgs1 mgt1 strain (AID 161).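 Note: 0% = growth of cultures given vehicle only.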 The settings on record: S. cerevisiae sgs1 mgt1 strain, stronger effect = higher value. In short, it runs like this: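 Read-out: growth inhibition vs vehicle controls. Cells: mutant yeast strain deficient in DNA damage repair.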
The nature of assay [4]: NCI Yeast Anticancer Drug Screen. Data for the cln2 rad14 strain (AID 165).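 Note: 0% = growth equal to vehicle treated cultures.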 The settings on record: S. cerevisiae cln2 rad14 strain, stronger effect = higher value. The gist of the method:
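Growth of compound-exposed yeast (cln2 rad14 genotype) measured and expressed as inhibition relative to vehicle.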

The nature of assay [5]: NCI Yeast Anticancer Drug Screen. Data for the mlh1 rad18 strain (AID 175). Conditions: S. cerevisiae mlh1 rad18 strain growth inhibition, stronger effect = higher value. The gist of the method: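 In this whole-cell yeast screen, a strain with altered DNA damage repair is challenged with compound, and its growth is measured against matched vehicle-treated controls.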
Assay [6] in a line: NCI Yeast Anticancer Drug Screen. Data for the bub3 strain (AID 167). The settings on record: S. cerevisiae bub3 mutant strain, stronger effect = higher value. The gist of the method: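 Compounds were applied to a genetically altered yeast strain carrying a cell-cycle control defect. Growth inhibition was scored against vehicle-treated controls.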
Setting [7] is: at 5.0 µM (retest, dose inferred, filed as 0.5).
Where [8] appears, read: at 50.0 µM (retest, dose inferred, filed as 5.0).

As for `CCc1cccc(CC)c1NC(=S)N/C=C(\C#N)C(=O)c1ccc2ccccc2c1`, the growth inhibition in assay [1] (setting [7]) is 7%; in assay [1] (setting [8]), 14%; in assay [1] (at 50.0 µM) it was 44.8%; in assay [2] (setting [7]) it was -2%; in assay [2] (setting [8]), 6%; in assay [2] (at 50.0 µM), 38.5%. Also, the growth inhibition in assay [3] (setting [7]) was 0%; in assay [3] (setting [8]), 13%; in assay [3] (at 50.0 µM), 61.4%; in assay [4] (setting [7]) it was -23%; in assay [4] (setting [8]) it was 5%; in assay [4] (at 50.0 µM), 6.85%. Also, the growth inhibition in assay [5] (setting [7]) was -2%; in assay [5] (setting [8]), 5%; in assay [5] (at 50.0 µM), 67.2%.

Take `CCOC(=O)/C(=C\c1cccc(C(F)(F)F)c1)P(=O)(OCC)OCC`: the growth inhibition in assay [2] (setting [7]) is -8%; in assay [2] (setting [8]) it was 74% (active); in assay [2] (at 50.0 µM), 79% (active); in assay [3] (setting [7]) it was 3%; in assay [3] (setting [8]), 55%; in assay [3] (at 50.0 µM), 68.1%. Besides, the growth inhibition was 26% in assay [4] (setting [7]); 40% in assay [4] (setting [8]); 42.1% in assay [4] (at 50.0 µM); 27% in assay [6] (setting [7]); 85% (active) in assay [6] (setting [8]); 71.8% (active) in assay [6] (at 50.0 µM). For the same compound, the results for the growth inhibition in assay [5] (setting [7]), in assay [5] (setting [8]) and in assay [5] (at 50.0 µM) were 13%, 82% (active) and 52.2%, respectively.

Turning to `NC1C(=O)C2CCCCC2C(=O)C1C(=O)c1ccccc1` (stereo not given), the growth inhibition in assay [1] (setting [7]) was -2%; in assay [1] (setting [8]) it was 28%; in assay [1] (at 50.0 µM) it was -0.5%; in assay [2] (setting [7]), 4%; in assay [2] (setting [8]), 17%; in assay [2] (at 50.0 µM), 16.4%. The growth inhibition in assay [3] (setting [7]) is -1%; in assay [3] (setting [8]), -6%; in assay [3] (at 50.0 µM), 23.4%; in assay [4] (setting [7]), 1%; in assay [4] (setting [8]), 10%; in assay [4] (at 50.0 µM), -55.4%. For the same compound, the growth inhibition was 3% in assay [5] (setting [7]), 24% in assay [5] (setting [8]) and 48.1% in assay [5] (at 50.0 µM).

For `N#C/C(=C/c1cc(I)cc(I)c1O)C(N)=O`, the growth inhibition in assay [1] (setting [7]) was 42%; in assay [1] (setting [8]) it was 87% (active); in assay [1] (at 50.0 µM) it was 79.8% (active); in assay [3] (setting [7]), 69%; in assay [3] (setting [8]), 97% (active); in assay [3] (at 50.0 µM), 78.8% (active). In addition, the growth inhibition in assay [4] (setting [7]) is 41%; in assay [4] (setting [8]), 90% (active); in assay [4] (at 50.0 µM) it was 61.2%; in assay [6] (setting [7]), 44%; in assay [6] (setting [8]), 96% (active); in assay [6] (at 50.0 µM), 80.2% (active). Further, the growth inhibition in assay [5] (setting [7]) was 66%; in assay [5] (setting [8]), 97% (active); in assay [5] (at 50.0 µM), 71.2% (active).

With `O=C(O)/C=C\c1cc2ccccc2c2ccccc12`, the growth inhibition in assay [1] (setting [7]) was 13%; in assay [1] (setting [8]), 98% (active); in assay [1] (at 50.0 µM) it was 98.8% (active); in assay [3] (setting [7]), 18%; in assay [3] (setting [8]) it was 98% (active); in assay [3] (at 50.0 µM), 98.4% (active). The growth inhibition in assay [4] (setting [7]) was 11%; in assay [4] (setting [8]), 99% (active); in assay [4] (at 50.0 µM) it was 98.3% (active); in assay [6] (setting [7]) it was 8%; in assay [6] (setting [8]), 99% (active); in assay [6] (at 50.0 µM), 98.5% (active). Also, the growth inhibition was 18% in assay [5] (setting [7]), 99% (active) in assay [5] (setting [8]) and 98.6% (active) in assay [5] (at 50.0 µM).

Turning to `Cn1c2nc(-[n+]3ccc(-c4ccccc4)cc3)nc-2c([O-])n(C)c1=O`, the growth inhibition in assay [1] (setting [7]) was 3%; in assay [1] (setting [8]), 3%; in assay [1] (at 50.0 µM), -7.35%; in assay [3] (setting [7]), 1%; in assay [3] (setting [8]), -4%; in assay [3] (at 50.0 µM), 9.9%. Besides, the growth inhibition is -3% in assay [4] (setting [7]); 1% in assay [4] (setting [8]); 72.3% (active) in assay [4] (at 50.0 µM); -1% in assay [6] (setting [7]); -3% in assay [6] (setting [8]); -2% in assay [6] (at 50.0 µM). Further, the growth inhibition in assay [5] (setting [7]) was -1%; in assay [5] (setting [8]), 16%; in assay [5] (at 50.0 µM) it was -7.5%.
